Compound activity deposited in PubChem BioAssay by National Center for Advancing Translational Sciences (NCATS).
Rows were chosen to be rich in hits. Some 7.5% of all compounds tested hit in one or more screens of this group.
NPC1 promoter act: activators of NPC1 promoter. Huh7 NPC1 promoter luciferase reporter, 24 h. Potency, µM (highest dose often 9.22 µM), hits mostly activators. 2.4% of 320,000 active; further: nearly all actives have a fitted effect of over 60% in size
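Cells: Huh7 expressing luciferase under the NPC1 promoter, 1500/well. Seeded 2 h, compound added, incubated 24 h at 37 °C. Luciferase reagent, 10 min ambient, then luminescence.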
ELG1 genotoxic: inducers of genotoxicity in HEK293T ELG1-luciferase cells; AID 504466; HEK293T ELG1-luciferase reporter, luminescence, 16 h; Potency, µM (titrated, usually from 46 µM), hits mostly activators; 1.3% of 330,000 active; further: nearly all actives have a fitted effect of over 60% in size
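Screening used a luciferase reporter fused to human ELG1 in HEK293T cells. Luminescence was read on a CCD plate imager after 16 hr exposure and 30 min ONE-Glo incubation.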
KinaseGlo FLuc: blocks Kinase-Glo luciferase, a counter-screen artifact. Potency, µM (titrated, usually from 38.3 µM), actives largely listed as inhibitors. Q27757. 0.28% of 200,000 active. Kinase-Glo luciferase, ATP luminescence, 8 min; further: nearly all actives have a fitted effect of over 60% in size
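Inhibition of Kinase-Glo luciferase light generation was assessed at 10 uM ATP in pH 7.2 imidazole buffer, with luminescence measured after eight minutes at ambient temperature.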
Rab9 promoter act: activators of Rab9 promoter | Huh7 Rab9 promoter-luciferase reporter, luminescence, 24 h | Potency, µM (top dose mostly 9.22 µM), usual class: activators | 2.8% of 320,000 active; further: nearly all actives have a fitted effect of over 60% in size
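Cell-based reporter: Huh7 stable for Rab9 promoter-driven luciferase, plated in reduced-serum medium with 10% FBS at 1500 cells/well, compound-treated 24 h at 37 °C, luminescence read after 10 min reagent.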
SMN2 splice up: enhancers of SMN2 splice variant expression | HEK293 SMN2-luciferase splicing reporter, luminescence, 30-36 h | Potency, µM (doses to about 46.1 µM), hits mostly activators | 2.8% of 210,000 active; further: nearly all actives have a fitted effect of over 55% in size
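HEK293 cells carry an SMN2 minigene-luciferase reporter in which exon 7 inclusion puts luciferase in frame. Cells were seeded at 2000 cells/well, attached for 10-12 hours, then exposed to compounds for 30-36 hours at 37C before ONE-Glo luminescence.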
FLuc counter: counter-screen for miR-21 project: firefly luciferase inhibitors or activators; 6.9% of 360,000 active; Potency, µM (series often up to 57.5 µM), hits mostly inhibitors; AID 588342; purified FLuc, Km substrates, luminescence inhibition; further: nearly all actives have a fitted effect of over 55% in size
Target sequence (P08659 whole entry, looked up): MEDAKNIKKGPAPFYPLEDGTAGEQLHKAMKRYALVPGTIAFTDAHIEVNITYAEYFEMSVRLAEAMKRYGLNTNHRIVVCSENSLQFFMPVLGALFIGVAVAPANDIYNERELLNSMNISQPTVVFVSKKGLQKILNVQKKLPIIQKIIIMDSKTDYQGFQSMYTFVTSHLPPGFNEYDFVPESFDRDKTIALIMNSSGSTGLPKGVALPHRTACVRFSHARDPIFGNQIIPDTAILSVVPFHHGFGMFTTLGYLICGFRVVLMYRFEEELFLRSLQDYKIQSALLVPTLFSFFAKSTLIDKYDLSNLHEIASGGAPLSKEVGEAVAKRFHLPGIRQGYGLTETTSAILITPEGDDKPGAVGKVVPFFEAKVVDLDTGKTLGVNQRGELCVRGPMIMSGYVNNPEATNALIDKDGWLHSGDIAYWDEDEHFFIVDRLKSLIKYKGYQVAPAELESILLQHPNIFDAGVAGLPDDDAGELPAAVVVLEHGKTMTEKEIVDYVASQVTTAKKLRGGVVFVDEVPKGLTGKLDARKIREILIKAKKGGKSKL
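Purified P. pyralis luciferase, 10 nM final, with Km-level 10 uM D-luciferin and 10 uM ATP in 50 mM Tris acetate pH 7.5, 10 mM Mg acetate, 0.01% Tween-20, 0.05% BSA; 6-point qHTS titration about 60 µM downward; luminescence read.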
Hits are given with their value; 0 = inactive; ? = inconclusive; - = no result given. The call rests on the fitted dose curve; in most records, active means well fitted curve in the direction sought with a large enough effect; inconclusive means small, poorly fitted or top-dose-only effect, or another doubt; inactive means no such curve, though single readings can be large; an effect the other way counts as inactive or inconclusive.

SMILES	NPC1 promoter act	ELG1 genotoxic	KinaseGlo FLuc	Rab9 promoter act	SMN2 splice up	FLuc counter
Cc1cc(C)nc(NC(=O)c2cc3ccccc3o2)n1	0	0	0	0	0	0
Cc1ccn2cc(-c3ccc(NS(=O)(=O)c4ccccc4)cc3)nc2c1	0	0	0	0	0	?
CC1CCC(C(=O)NC(C(=O)OCC(=O)c2ccc(Br)cc2)C(C)C)CC1 (stereo not drawn)	-	-	-	-	0	0
CCOC(=O)C(C)NC(=O)c1c2c(nc3ccccc13)C(=O)N(C1CCCCC1)C2 (stereo not drawn)	-	-	-	-	-	0
Cc1ccc(NC(=O)c2sccc2C)cc1S(=O)(=O)N(C)C	0	0	0	0	0	19µM
COc1ccccc1NC(=O)CSc1nnc(Cc2ccccc2)o1	-	-	0	-	0	0
O=C(N/N=C\c1cccc(Cl)c1)c1ccc(Cn2cc(Br)c([N+](=O)[O-])n2)o1	0	0	0	0	0	5.36µM
Cc1cccc(OCC(=O)Nc2cccc(-c3nc4ccccc4s3)c2)c1	-	-	-	-	3.16µM	6.01µM
COc1ccc(-c2cc(OC(=O)c3ccc(F)cc3)c3c(C)oc(C)c3c(=O)c2)cc1OC	-	-	-	-	0	0
Cc1ccc(/C=C/C(=O)NCCCc2ccccc2)cc1	0	0	0	0	0	0
COC(=O)c1sc(-c2ccc(C(C)(C)C)cc2)cc1NC(=O)CSCC(=O)O	0	0	-	0	-	3.4µM
CCOc1ccc2oc(C(=O)N3CC(C)OC(C)C3)c(C)c2c1 (stereo not drawn)	0	0	-	0	-	0
Cc1c(Cl)c([N+](=O)[O-])nn1Cc1ccc(C(=O)N/N=C\c2cccc(Br)c2)o1	0	0	0	0	0	7.57µM
O=C(Nc1cccc(Cl)c1)Nc1sccc1-c1nc2ccccc2s1	0	0	-	0	-	13.5µM
CCn1c(SC(C)C(=O)NCC2CCCO2)nc2ccccc21 (stereo not drawn)	0	0	-	0	-	0
CCN(CC)CCNC(=O)Cn1ncc2c3ccccc3n(Cc3ccc(Cl)cc3)c2c1=O	-	-	-	-	0	0
O=C(/C(C=Nc1cccc(C(F)(F)F)c1)=C(/O)c1ccco1)C(F)(F)F	0	?	0	0	?	24µM
CC(Oc1ccc(F)cc1)C(=O)NCC1(N(C)C)CCCCC1 (stereo not drawn)	-	-	-	-	-	0
Clc1ccccc1OCc1nc(-c2ccc(Br)o2)no1	0	23.1µM	0	?	?	15.1µM
CC1CCN(Cc2c(O)ccc3c(=O)c(-c4ccc(Cl)cc4)c(C(F)(F)F)oc23)CC1	-	-	-	-	0	0
CS(=O)(=O)N1CCN(c2ccc(NC(=O)c3ccccc3)cc2)CC1	3.55µM	?	0	1.78µM	10µM	?
CCn1ccnc1CN(C)Cc1nc(-c2ccc(C(=O)OC)cc2)no1	0	0	-	0	-	0
Cc1ccccc1-n1c(SCC(N)=O)nc2sc(-c3ccccc3)cc2c1=O	0	0	0	0	0	0
COc1ccc(/C=N\NC(=O)c2ccc(=O)[nH]n2)cc1O	0	0	0	0	0	0
Cc1ccc(S(=O)(=O)c2nnn3c2nc(NC2CCCCC2)c2sccc23)cc1C	-	-	-	-	-	0
SMILES	NPC1 promoter act	ELG1 genotoxic	KinaseGlo FLuc	Rab9 promoter act	SMN2 splice up	FLuc counter
O=C(O)c1ccc(-c2nc3ccccc3[nH]2)cc1	0	0	0	0	0	15µM
COc1ccc(NC(=O)c2cc(CC(C)C)on2)cc1OC	0	21µM	0	0	0	?
Cc1ccccc1Nc1c(-c2ccc(N3CCOCC3)cc2)nc2ccc(Br)cn12	-	-	-	-	0	3.4µM
COc1cc(/C=N/NC(=O)c2cc3ccccc3[nH]2)ccc1O	0	0	-	0	-	17µM
CCOC(=O)NC(=O)CSc1nc(C)cc(C)c1C#N	2.5µM	5.8µM	0	1.6µM	0	?
CCOc1cc(/C=C\c2nc(O)c([N+](=O)[O-])c(=O)[nH]2)ccc1OC(C)C	0	0	-	0	-	0
O=C(N/N=C/c1cccnc1)c1cccs1	0	0	-	0	-	?
COc1ccc(NC(=O)CC2CCCCC2)cc1OC	0	0	0	0	0	0
Cn1nnnc1SCC(=O)Nc1nc2c(s1)CCCC2	?	8.2µM	0	3.16µM	-	12µM
O=C1N/C(=N/N=C/c2ccc(F)cc2)SC1c1ccccc1 (stereo not drawn)	0	0	-	0	-	15.1µM
O=C(OCC(=O)N1CCN(C(=O)c2ccco2)CC1)c1cc(-c2cccc(Br)c2)nc2ccccc12	0	0	0	0	0	9.5µM
CCN1C(=O)CSc2ccc(C(=O)NCc3ccc(OC)cc3)cc21	0	0	0	0	0	0
COc1cc(N=c2ssnc2Cl)cc(OC)c1OC	0	0	0	0	0	15µM
CC(C)(C)c1ccc(OCC(=O)N/N=C/c2ccsc2)cc1	0	0	-	0	-	11µM
Cc1ccc(C(=O)Nc2ccccc2C(=O)Nc2ccccn2)cc1Cl	0	0	-	0	-	5.4µM
